BJeLR viability: lowers viability of BJeLR cells; viability loss activity score, % (concentration not given with the values); BJeLR fibroblasts viability, CellTiterGlo ATP luminescence, 48 h; HRASV12, hTERT and SV40 LT/ST transformed; 30,000 compounds, 0.64% hits; AID 2275; in the data active means viability loss activity score above about 50%;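 further: higher score means fewer live cells and less ATP luminescence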
A1 inhib: A1 inhibition | MEF A1-2A-BIM cells, caspase-Glo luminescence, 3 h; percent of clofoctol signal, DMSO as zero | caspase activation, % (no concentration beside the values) | 21,000 compounds, 0.51% hits | AID 2241;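 active means most replicate scores above 10, or exactly half above 10 with mean activity above 10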;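 further: effector caspase 3 and 7 activity cleaving a DEVD luciferin substrate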
Starred values were filed as active, the others as inactive; nt = not tested or not shown. Sampled rows, rich in hits. Any-hit rate of the full collection: about 0.9%.

SMILES	BJeLR viability	A1 inhib
C[C@@H]1O[C@@H](O[C@H]2C[C@@H](O)[C@]3(CO)[C@H]4[C@H](O)C[C@]5(C)[C@@H](C6=CC(=O)OC6)CC[C@]5(O)[C@@H]4CC[C@]3(O)C2)[C@H](O)[C@H](O)[C@H]1O	103.9*	0.2
CO[C@H]1[C@H](O)[C@@H](O[C@H]2CC[C@]3(C=O)C4CC[C@]5(C)[C@@H](C6=CC(=O)OC6)CC[C@]5(O)C4CC[C@@H]3C2)O[C@@H](C)[C@@H]1O (some centres not stated)	133.0*	0.2
CO[C@H]1[C@H](O)[C@H](O[C@H]2CC[C@]3(C)C4CC[C@]5(C)[C@H](C6=CC(=O)OC6)CC[C@]5(O)C4CC[C@@H]3C2)O[C@@H](C)[C@@H]1O[C@@H]1O[C@H](CO[C@@H]2O[C@H](CO)[C@@H](O)[C@H](O)[C@H]2O)[C@@H](O)[C@H](O)[C@H]1O (some centres not stated)	99.8*	-0.6
COc1ccc(C(=O)O[C@H]2CC[C@@]3(C)[C@@H]4CC[C@H]5[C@]6(O)C[C@H](O)[C@@]7(O)[C@@H](CN8C[C@@H](C)CC[C@H]8[C@@]7(C)O)[C@]6(O)C[C@@]53O[C@]24O)cc1OC	-1.9	0.0
CC[C@@H]1/C=C\C=C\C[C@H](C)C(O)[C@](C)(O)C(=O)[C@H](C)C(O)[C@H](C)C(=O)[C@H](C)[C@@H](O)[C@H](C)/C=C/C(=O)O[C@H]2[C@@H](C)[C@@H](CC1)O[C@@]1(CC[C@@H](C)[C@@H](C[C@H](C)O)O1)[C@@H]2C (some centres not stated)	-16.0	-0.6
C/C1=C/C(=O)O[C@@H]2C[C@@H](CC[C@H](C)/C=C\CC1)O[C@@](O)([C@@H]1CSC(=O)N1)C2	40.7	23.1*
COC(=O)[C@H]1O[C@@H]2C[C@H]3OC(n4cnc5c(N)ncnc54)[C@H](OC)[C@H]3O[C@@]2(O)[C@@H](O)[C@@H]1O (some centres not stated)	-3.0	-0.5
COC[C@H]1OC(=O)c2coc3c2[C@@]1(C)C1=C(C3=O)C2CCC(=O)[C@@]2(C)C[C@H]1OC(C)=O (some centres not stated)	7.0	51.9*
C=CC(C)(C)[C@]12C=C(OC)C(=O)N3/C(=C/c4cnc[nH]4)C(=O)N[C@@]31N(OC)c1ccccc12	0.3	0.1
CC(=O)NCC1CCCN2CCCCC12 (configuration not stated)	2.5	0.6
O=C(O)C1C2CC3CC(C2)CC1(n1ncc(N2CCOCC2)c(Cl)c1=O)C3 (configuration not stated)	0.0	-0.2
CCC(C)[C@H]1O[C@]2(C=C[C@@H]1C)C[C@@H]1C[C@@H](C/C=C(\C)[C@@H](OC3C[C@H](OC)C(O[C@H]4C[C@H](OC)[C@@H](O)[C@H](C)O4)[C@H](C)O3)[C@@H](C)/C=C/C=C3\CO[C@@H]4[C@H](O)C(C)=C[C@@H](C(=O)O1)[C@]34O)O2 (some centres not stated)	-4.1	-0.1
CSc1ncccc1C1=N/C(=C\N(C)C)C(=O)O1	-5.0	1.3
COC1CC(OC2C(C)OC(OC3C(C)OC(OC4C(C)OC(O[C@H]5CC[C@@]6(C)C(=CC[C@]7(O)C6CC(OC(=O)c6ccccc6)[C@@]6(C)[C@]7(O)CC[C@@]6(O)C(C)=O)C5)CC4OC)CC3OC)CC2OC)OC(C)C1O (some centres not stated)	75.1*	0.0
N#CC(C#N)=NNc1ccc(OC(F)(F)F)cc1	85.9*	-3.3
CC(=O)O[C@H]1C[C@H](O[C@H]2[C@@H](O)C[C@H](O[C@H]3[C@@H](O)C[C@H](O[C@H]4CC[C@@]5(C)C(CCC6C5C[C@@H](O)[C@]5(C)[C@@H](C7=CC(=O)OC7)CC[C@]65O)C4)O[C@@H]3C)O[C@@H]2C)O[C@H](C)[C@H]1O[C@@H]1O[C@H](CO)[C@@H](O)[C@H](O)[C@H]1O (some centres not stated)	108.8*	0.3
COC[C@H]([C@@H](O)[C@@H](O)C(=O)NCC[C@@H](C)c1nc(/C=C/C[C@H]2OC3(C[C@H](O)[C@H]2C)OC([C@@H](C[C@@H](O)[C@@H](C)[C@@H](O)[C@@H](C)/C=C(C)/C(C)=C/C=C/C(C)=C\C#N)OC)[C@@H](OP(=O)(O)O)C3(C)C)co1)N(C)C (some centres not stated)	69.5*	-3.0
COc1ccc(/C=C/C(=O)C2C(=O)NC34CCCCC3C2c2ccccc2O4)c(OC)c1OC (configuration not stated)	-7.5	nt
CO[C@H]1[C@H](O)[C@H](O[C@H]2CC[C@]3(C)C4CC[C@]5(C)[C@H](C6=CC(=O)OC6)CC[C@]5(O)C4CC[C@@H]3C2)O[C@@H](C)[C@@H]1O (some centres not stated)	115.8*	0.5
CCc1nc2ccccc2c(=O)n1-c1ccccc1Cl	0.8	0.3
COC(=O)CC1=C(C(=O)OC)C2(C(=O)Nc3ccccc32)C(C(=O)OC)=C(N)O1 (configuration not stated)	-0.2	0.3
O=C(CCNS(=O)(=O)c1ccccc1)Nc1ccc(Br)cc1C(=O)c1ccccc1	7.5	-0.9
COC(=O)[C@@]12C(=O)C(C)C(=O)[C@]1(C)C(C)=C[C@H]1[C@]3(C)CC[C@H](OC(C)=O)C(C)(C)[C@H]3CC[C@@]12C (some centres not stated)	-4.7	0.4
Cc1ccccc1OCCCn1cc(C(=O)C(C)(C)C)c2ccccc21	3.9	nt
C[C@]12CC[C@H]3[C@@H](CC[C@]4(O)C[C@@H](O)CC[C@]34C=O)[C@@]1(O)CC[C@@H]2C1=CC(=O)OC1	82.3*	0.5
SMILES	BJeLR viability	A1 inhib
Cn1c(CCN)nc2ccccc21	3.1	1.8
COc1ccc(C[C@H]2NC[C@H](O)[C@H]2OC(C)=O)cc1	117.4*	12.8*
CO[C@@H]1[C@H](O)[C@@H](O[C@@H]2C[C@H]3CC[C@@H]4C(CC[C@]5(C)[C@@H](C6=CC(=O)OC6)CC[C@]45O)[C@@]3(C)[C@H](O)C2)O[C@H](C)[C@@H]1O[C@@H]1O[C@H](CO)[C@@H](O)[C@H](O)[C@H]1O (some centres not stated)	111.2*	-0.2
CCc1ccc(CN2CCN(Cc3cccc(OC)c3)CC2)cc1	-0.4	-1.1
C[C@@H]1O[C@@H](OC2CCC3(C)C4CCC5(C)C(C6=CC(=O)OC6)CCC5(O)C4CC[C@H]3C2)[C@H](O)[C@H](O)[C@H]1O (some centres not stated)	100.6*	0.4
N#Cc1cc2c(nc1SCc1ccccc1Br)C1CCN2CC1	2.1	nt
CSc1nc(-c2ccc(Cl)cc2)nn1C(=O)N(C)C	-2.2	-0.5
C/C(CC(c1ccccc1)c1c(O)c2ccccc2oc1=O)=N/O (configuration not stated)	3.2	0.0
O=C(Nc1ccc2c(C(F)(F)F)cc(=O)oc2c1)c1cc(Cl)cc(Cl)c1	-1.0	-0.7
O=C1NC(=O)C(=C/C=C/c2ccccc2)C(=O)N1	-10.5	2.4
COc1cc2c(cc1O)C1Cc3ccc(OC)c(O)c3CN1CC2 (configuration not stated)	4.6	-0.2
COc1ccc2c(c1OC)C(=O)O[C@@H]2[C@@H]1c2cc3c(cc2CCN1C)OCO3	-9.4	-0.6

Bioassay records: PubChem, Broad Institute
